Data on nine compounds can be found in PubChem BioAssay (NCI).

Compounds without any hit were thinned out: in the full panel of roughly 83,000, 20% have a hit.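 Step 1: grow cells in 96-well plates. Step 2: add test compound at a single concentration. Step 3: incubate 48 h. Step 4: record percent growth.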 Values without a mark were called inactive. Calls of active or inactive are those of the source. The calls were made as follows: active = growth percent below 10; inactive = the rest.

Common to all, as to test: NCI-60 one-dose screen, 48 h (100 = growth as untreated, 0 = no growth, -100 = all killed)
One assay relates to DU-145 prostate. The following applies: 10 µM unless noted.
The next assay deals with K-562 leukemia. The note with it: 10 µM unless noted.
The subject of a further assay is MALME-3M melanoma. The following applies: 10 µM unless noted.
The next assay concerns RXF 393 renal. The following applies: 10 µM unless noted.
The test system of a further assay is SF-268 CNS. The following applies: 10 µM unless noted.
Another assay relates to SF-295 CNS. The following applies: 10 µM unless noted.
The next assay concerns SF-539 CNS. The note with it: 10 µM unless noted.
A further assay relates to UACC-257 melanoma. The note with it: 10 µM unless noted.
The test system of a further assay is M14 melanoma. The note with it: 10 µM unless noted.
The next assay concerns HCT-15 colon. The note with it: 10 µM unless noted.
A further assay has as its system SNB-75 CNS. The note with it: 10 µM unless noted.
For a further assay, the system named is SNB-19 CNS. The note with it: 10 µM unless noted.
The next assay concerns U251 CNS. The note with it: 10 µM unless noted.
For another assay, the system named is PC-3 prostate. The following applies: 10 µM unless noted.
The test system of the next assay is SK-MEL-5 melanoma. The following applies: 10 µM unless noted.
The next assay relates to UACC-62 melanoma. The following applies: 10 µM unless noted.
The next assay has as its system SK-MEL-28 melanoma. The note with it: 10 µM unless noted.
The test system of a further assay is HT29 colon. The note with it: 10 µM unless noted.
The test system of the next assay is MDA-MB-231 breast. The note with it: 10 µM unless noted.
The test system of the next assay is LOX IMVI melanoma. The note with it: 10 µM.

Turning to `CCCCOc1ccc(NC(=O)c2sc3nc(C)ccc3c2N)cc1`, the growth with DU-145 prostate was 46.4%; in the assay on K-562 leukemia, 9.87% (active); in the assay on MALME-3M melanoma, 23.3%; in the assay on RXF 393 renal it was -20.7% (active); in the assay with SF-268 CNS it was 29.8%; in the assay on SF-295 CNS it was -54% (active). Also, the growth in the assay on SF-539 CNS was -99.7% (active); in the assay with UACC-257 melanoma, 54.1%; with M14 melanoma it was 59.9%; in the assay with HCT-15 colon, 36.7%; in the assay on SNB-75 CNS it was -17.3% (active); with SNB-19 CNS it was 0.979% (active). Moreover, the growth is 0.73% (active) in the assay with U251 CNS; 36.8% in the assay with PC-3 prostate; 3.73% (active) in the assay on SK-MEL-5 melanoma; 40% in the assay on UACC-62 melanoma; 50.7% with SK-MEL-28 melanoma.

`CSc1ccccc1NC(=O)c1ccc2nn(/C(C#N)=C/c3ccccn3)nc2c1`: the growth is -99.5% (active) in the assay on DU-145 prostate; -10.1% (active) with K-562 leukemia; -89% (active) in the assay on MALME-3M melanoma; -95.8% (active) in the assay on RXF 393 renal; 14.6% in the assay with SF-268 CNS; -21.9% (active) with SF-295 CNS. In addition, the growth was -93.1% (active) in the assay on SF-539 CNS; -91% (active) in the assay on UACC-257 melanoma; -88.1% (active) in the assay on M14 melanoma; -62.8% (active) in the assay on HCT-15 colon; -91.9% (active) in the assay on HT29 colon; 48.1% in the assay with SNB-75 CNS. Besides, the growth in the assay with U251 CNS is -81.6% (active); with PC-3 prostate it was -57.7% (active); with SK-MEL-5 melanoma, -88.8% (active); with UACC-62 melanoma, -89.6% (active); in the assay on SK-MEL-28 melanoma, -91.4% (active).

`COc1cc(OC)cc(-c2cc3ccc(N(C)C)cc3c(=O)[nH]2)c1`: the growth with DU-145 prostate was 21.5%; with MALME-3M melanoma, 59.3%; with MDA-MB-231 breast, 33.1%; in the assay with RXF 393 renal, 80.5%; in the assay with SF-268 CNS, 36.3%; with SF-295 CNS, 16.2%. Also, the growth is -1.21% (active) with SF-539 CNS; 75.7% with UACC-257 melanoma; 10.7% with M14 melanoma; 18.9% with HCT-15 colon; 12.4% in the assay with HT29 colon; 57.3% in the assay on SNB-75 CNS. Also, the growth was 35.5% with SNB-19 CNS; 7.67% (active) in the assay on U251 CNS; 35.7% in the assay on PC-3 prostate; 51.8% with UACC-62 melanoma; 23% in the assay with LOX IMVI melanoma; 61.3% in the assay with SK-MEL-28 melanoma.

`CSc1ccc(NC(=O)c2ccc3nnn(/C(C#N)=C/c4ccccn4)c3c2)cc1`: the growth in the assay on DU-145 prostate is -97.9% (active); in the assay with K-562 leukemia, -5.65% (active); with MALME-3M melanoma it was -94.6% (active); in the assay with RXF 393 renal, -98.6% (active); in the assay on SF-268 CNS, -3.01% (active); in the assay on SF-295 CNS it was -73.3% (active). The growth in the assay with SF-539 CNS was -99.3% (active); in the assay on UACC-257 melanoma it was -76.9% (active); in the assay on M14 melanoma, -89.7% (active); in the assay on HCT-15 colon, -66.3% (active); in the assay on SNB-75 CNS, 63.2%; with U251 CNS, -81.6% (active). For the same compound, the growth in the assay on PC-3 prostate was -20.1% (active); with SK-MEL-5 melanoma, -99.7% (active); with UACC-62 melanoma it was -65.9% (active); with SK-MEL-28 melanoma, -72.6% (active).

`NS(=O)(=O)c1ccc(-n2cc(-c3cccc(NC(=O)c4cc(C(F)(F)F)cc(C(F)(F)F)c4)c3)nn2)cc1`: the growth in the assay with DU-145 prostate is 69.7%; with K-562 leukemia, 52.7%; in the assay on MALME-3M melanoma, 63.7%; in the assay on SF-268 CNS it was 45.3%; with SF-295 CNS, 31.4%; in the assay on SF-539 CNS it was 35.1%. Besides, the growth in the assay with UACC-257 melanoma is 91.1%; in the assay on M14 melanoma, 65%; with HCT-15 colon, 85.7%; with HT29 colon, 46.6%; in the assay with SNB-75 CNS, 37.5%; in the assay with SNB-19 CNS, 25%. In addition, the growth with U251 CNS is 11.7%; with PC-3 prostate, 52%; in the assay with SK-MEL-5 melanoma, 90.5%; in the assay on UACC-62 melanoma, 73.8%; in the assay on SK-MEL-28 melanoma, 81.5%.

As to `C(=C\c1cc(/C=C/c2ccccc2)c2ccccc2n1)/c1ccccc1`, the growth is 101% in the assay on DU-145 prostate; 43.2% in the assay on K-562 leukemia; 90.5% with MALME-3M melanoma; 111% in the assay with RXF 393 renal; 102% in the assay with SF-268 CNS; 109% in the assay on SF-295 CNS. The growth in the assay on SF-539 CNS was 74.3%; in the assay with UACC-257 melanoma it was 98.5%; in the assay on M14 melanoma, 51.4%; with HCT-15 colon it was 29.2%; in the assay on SNB-75 CNS, 115%; in the assay with SNB-19 CNS it was 97.7%. For the same compound, the growth in the assay with U251 CNS is 62.3%; in the assay on PC-3 prostate, 78.2%; with SK-MEL-5 melanoma, 81.7%; in the assay with UACC-62 melanoma, 93.4%; in the assay on SK-MEL-28 melanoma, 114%.

Consider `COc1ccc2cc([C@H](C)C(=O)N/N=C/c3ccc(Br)cc3)ccc2c1`, for which the growth is 108% in the assay on DU-145 prostate; 100% in the assay on K-562 leukemia; 95.3% in the assay with MALME-3M melanoma; 100% with RXF 393 renal; 99.5% with SF-268 CNS; 98.8% in the assay on SF-295 CNS. Further, the growth in the assay with SF-539 CNS is 102%; in the assay with UACC-257 melanoma it was 110%; in the assay with M14 melanoma, 102%; with HCT-15 colon, 101%; in the assay with SNB-75 CNS, 71.4%; in the assay on SNB-19 CNS, 98.8%. The growth with U251 CNS was 100%; with PC-3 prostate it was 106%; in the assay with SK-MEL-5 melanoma it was 99.9%; in the assay with UACC-62 melanoma, 95.6%; with SK-MEL-28 melanoma, 108%.

Consider `Cc1c(C(=O)NNC(=O)c2ccc(Cl)cc2)nnn1-c1ccc(Br)cc1`, for which the growth with DU-145 prostate was 109%; in the assay with K-562 leukemia it was 91.3%; in the assay on MALME-3M melanoma, 93.8%; in the assay with RXF 393 renal, 93.1%; in the assay on SF-268 CNS it was 108%; in the assay with SF-295 CNS it was 90.9%. In addition, the growth in the assay on SF-539 CNS is 94.2%; with UACC-257 melanoma, 97.7%; with HCT-15 colon, 98.3%; in the assay on HT29 colon, 96.4%; with SNB-75 CNS, 90.6%; with SNB-19 CNS, 97%. Further, the growth was 112% with U251 CNS; 99.9% in the assay with PC-3 prostate; 97.7% with SK-MEL-5 melanoma; 90.5% in the assay on UACC-62 melanoma; 95.7% in the assay with SK-MEL-28 melanoma.

Take `CC(=O)N1CCN(Cc2ccc3c(NNC(=O)c4cnccn4)nc4cc(F)ccc4n23)CC1`: the growth is 39.4% in the assay on DU-145 prostate; 30.4% in the assay with MALME-3M melanoma; 36.5% in the assay with MDA-MB-231 breast; 54.2% in the assay with RXF 393 renal; 28.7% with SF-268 CNS; 10.7% in the assay with SF-295 CNS. Besides, the growth with SF-539 CNS was 6.02% (active); in the assay with UACC-257 melanoma it was 13.3%; with M14 melanoma, -31.4% (active); in the assay with HCT-15 colon, 30.3%; with HT29 colon, 35.9%; in the assay on SNB-75 CNS it was 65.7%. Moreover, the growth was 25.4% with SNB-19 CNS; 13.1% in the assay with U251 CNS; 40.9% in the assay with PC-3 prostate; 9.03% (active) in the assay with UACC-62 melanoma; 10.3% in the assay on LOX IMVI melanoma; 30.4% with SK-MEL-28 melanoma.
